# Assay results: PubChem BioAssay AID624483 (NMMLSC, 2012)
# Out of some 360,000 compounds screened, about 11,000 (3.1%) were called active. About 2% were inconclusive and are not listed. Cut-off read from the data, not from the text of the source: active = fluorescence intensity above about 16000; inconclusive = no clear call, values can overlap the other calls; inactive = below that. This excerpt belongs to a sample that is enriched for actives.
# Experiment: counter-screen for toxin protease inhibitors: compound fluorescence, primary screen, artefact control for toxin protease inhibitor project, biochemical, multiplex microsphere, HTS (AID 624483)
# Conditions: compound autofluorescence counterscreen, microsphere flow cytometry; active compounds read high
row,SMILES,fluorescence intensity
1,COc1ccc(C)cc1S(=O)(=O)NC1CCCCC1,20200 (active)
2,COc1ccc(-c2csc(C(O)c3cccc(Cl)c3)n2)cn1 (stereo unspecified),3880 (inactive)
3,Cc1cccc(NC(=O)N(Cc2cc3cc(C)cc(C)c3[nH]c2=O)CC2COCCO2)c1 (stereo unspecified),11500 (inactive)
4,COc1ccc(C(=O)N2CCCCC2c2cc(C(=O)Nc3ccccc3)no2)cc1 (stereo unspecified),3670 (inactive)
5,Cn1c(=O)cc(OCCCC(=O)N2CCN(Cc3ccc4c(c3)OCO4)CC2)c2ccccc21,9010 (inactive)
6,O=C(CN1C(=O)NC(Cc2ccccc2)(Cc2ccccc2)C1=O)NCC1CCCCC1,20200 (active)
7,CCc1nc2ccc(C(=O)NCCNC(C)=O)cn2c1N(CC)Cc1cccc(Br)c1,3860 (inactive)
8,O=C(Nc1ccc(Cl)cn1)c1cnn2cccnc12,4840 (inactive)
9,COC(CNC(=O)c1ccc2c(c1)ncn2-c1cc(C)cc(C)c1)OC,3480 (inactive)
10,CC(=O)c1cc(NC(=O)c2ccccc2)c(=O)oc1/C=C/N(C)C,24500 (active)
11,Cn1c(=O)c2c(nc(CN3CCOCC3)n2Cc2ccccc2)n(C)c1=O,9090 (inactive)
12,O=C(C1CC(=O)N(C2CCCC2)C1)N1CCN(c2cccc(C(F)(F)F)c2)CC1 (stereo unspecified),5860 (inactive)
13,NS(=O)(=O)c1ccc(NC2=CC(c3ccc(F)cc3)N(c3ccc(S(N)(=O)=O)cc3)C2=O)cc1 (stereo unspecified),4340 (inactive)
14,CC[C@@H]1CC2=C(C(=O)OC(C)(C)O2)[C@@H](CC)O1,5670 (inactive)
15,CCNc1nc(NC(C)C)nc(OCCOC(=O)c2ccccc2)n1,22900 (active)
16,COC(=O)c1ccc2nc(-c3cccc(Br)c3)c(Cc3ccccc3C(F)(F)F)n2c1,5960 (inactive)
17,Cc1ccc(CNC(=O)c2cc(-c3ccccc3C)n(CC3CC(c4cccc([N+](=O)[O-])c4)=NO3)n2)cc1 (stereo unspecified),4220 (inactive)
18,COCCNS(=O)(=O)c1cc(Br)ccc1OC,24900 (active)
19,CCC(=O)N1CCC(C)(C(=O)Nc2cc(OC)c(OC)c(OC)c2)C1 (stereo unspecified),3060 (inactive)
20,COCc1[nH]nc2c1C(C1C=CCCC1)C(C#N)=C(N)O2 (stereo unspecified),11600 (inactive)
21,Cc1ccccc1CCN(CC(=O)NC1CCCCC1)C(=O)c1csnn1,4280 (inactive)
22,Nc1ncnc2c1ncn2[C@@H]1O[C@H](C(=O)NCC(F)(F)F)[C@@H](O)[C@H]1O,5880 (inactive)
23,CC1(C(=O)NS(=O)(=O)c2ccc(C#N)cc2)CCN1C(=O)CC1CCCC1 (stereo unspecified),3000 (inactive)

row,SMILES,fluorescence intensity
1,O=C(CNS(=O)(=O)c1ccc(Br)s1)NCc1ccc2c(c1)OCO2,24800 (active)
2,CC(C)(C)NC(=O)c1cc(NC(=O)c2ccco2)cc(NC(=O)c2ccco2)c1,3040 (inactive)
3,Cn1c(=O)cc(OCCCC(=O)N2CCN(c3ccccn3)CC2)c2ccccc21,19100 (active)
4,CN(C(=O)c1c(Cl)cnn1C)C12CC3CC(CC(C3)C1)C2,2490 (inactive)
5,CCCCCCCCN1C(=O)[C@H](CC(=O)NCC23CC4CC(CC(C4)C2)C3)C[C@@]2(C(=O)OC)CCCCC=C12,5660 (inactive)
6,Cc1cc2c(c(=O)n1C)C(C(C)C)C(C#N)=C(N)O2 (stereo unspecified),3460 (inactive)
7,CN(Cc1ccccc1)c1nc2c(c(=O)[nH]c(=O)n2C)n1CCSc1nc2ccccc2[nH]1,3450 (inactive)
8,COc1ccc(-c2nc(SCC(=O)N3CCCC3)n[nH]2)cc1,5340 (inactive)
9,CC(c1ccco1)N(C(=O)Nc1ccccc1)C1CCCCC1 (stereo unspecified),20500 (active)
10,O=C(CCC(=O)NNc1nc2ccccc2c2nc(-c3ccccc3)nn12)NCCCN1CCCC1=O,2420 (inactive)
11,COc1ccc(NC(=O)C2CCN(S(=O)(=O)c3ccc4[nH]c(=O)oc4c3)CC2)c(OC)c1,4520 (inactive)
12,CC(C)(C)c1nnc(N/N=C/c2ccc(O)cc2)n(N)c1=O,9530 (inactive)
13,Cn1nnnc1SCC(=O)N1CCN(C(c2ccccc2)c2ccccc2)CC1,3570 (inactive)
14,O=C1NC[C@H](Cc2ccc(O)cc2)N(C[C@@H]2CCCN2C[C@H](Cc2ccccc2)N2C[C@H](Cc3ccccc3)N(CC3CCCCC3)C(=O)C2=O)C1=O,7010 (inactive)
15,CC1(C)CC(CCC(=O)Nc2ccccc2Cl)C(=O)O1 (stereo unspecified),23100 (active)
16,COc1ccc(CN2CCN(Cc3ccc(OC)c(OC)c3OC)CC2)cc1,3740 (inactive)
17,CCCCn1nc(C(=O)Nc2cccc(C(=O)NC3CC3)c2)c2ccccc2c1=O,3390 (inactive)
18,CC(=O)Nc1ccc(SCC(=O)Nc2ccccc2Oc2ccccc2)cc1,2020 (inactive)
19,CCOC(=O)C1=C(CN2CCCCCC2)NC(=O)NC1c1cccc([N+](=O)[O-])c1 (stereo unspecified),4620 (inactive)
20,CCc1nc2ccc(C(=O)N(C)CCN(C)C)cn2c1N(CC)CCOC,3650 (inactive)
21,COc1ccc(-c2cc(=O)oc3cc(OC(C)C(=O)Nc4ccc(CN5CCOCC5)cc4)ccc23)cc1 (stereo unspecified),5340 (inactive)
22,CCOC(=O)c1c(-c2ccccc2)oc2cc(Br)c(O)c(C=O)c12,3500 (inactive)
23,COc1ccc(CCNc2nc(C)cc(C)n2)cc1OC,3430 (inactive)

row,SMILES,fluorescence intensity
1,CCS(=O)(=O)Nc1ccc(C2=NN(C(C)=O)C(c3cccs3)C2)cc1 (stereo unspecified),2400 (inactive)
2,CCOc1ccc(CNC(=O)C2CCCN(c3nnc(C)c4c(C)n(-c5ccccc5)nc34)C2)cc1 (stereo unspecified),9860 (inactive)
3,O=C(CSC1=Nc2ccccc2C2=NC(c3ccccc3)C(=O)N12)NCC1CCCO1 (stereo unspecified),2380 (inactive)
4,CCOC(=O)C1(C(F)(F)F)N=C(N(C)C)OC(N(C)C)=N1,2190 (inactive)
5,Cc1ccccc1CS(=O)(=O)CC1(O)CCN(C(=O)c2cccc(C(F)(F)F)c2)CC1,20100 (active)
6,COc1ccc(S(=O)(=O)N(C)CC(=O)Nc2ccc3c(c2)OCCO3)cc1OC,3400 (inactive)
7,CC1C/C(=N/NC(=O)c2cccs2)CC(C)(C)C1 (stereo unspecified),23000 (active)
8,N#Cc1ccc(C(c2ccc(C#N)cc2)n2cncn2)cc1,5930 (inactive)
9,Cc1cc2oc(=O)cc(CN(C)Cc3ccccc3)c2cc1Cl,6000 (inactive)
10,COc1ccc(/C=C/C(=O)Nc2c(C)nn(C)c2C)cc1COc1ccc(Br)cc1,8730 (inactive)
11,Cc1c(Cl)cccc1NC(=S)NCC(O)c1ccccc1 (stereo unspecified),2920 (inactive)
12,C=CCn1c(SCC(=O)NCc2ccccc2)nnc1-c1cc(Br)ccc1O,20700 (active)
13,O=C(NCCCN1CCCCC1)C1CC(=O)N(CCc2ccccc2)C1 (stereo unspecified),5320 (inactive)
14,COc1ccc(CCN2C(=O)c3[nH]nc(-c4ccccc4O)c3C2c2ccc(C)cc2)cc1OC (stereo unspecified),17800 (active)
15,O=C(O)c1cccnc1Sc1ncnc2sc3c(c12)CCC3,4510 (inactive)
16,COc1ccc(-c2cc3ccc(OCc4nn[nH]n4)cc3oc2=O)cc1,24000 (active)
17,O=C1CN(C(=O)COC(=O)/C=C/c2ccc(F)cc2)c2ccccc2N1,2990 (inactive)
18,COCCNC(=O)C(c1ccc(C)cc1)N(C(=O)CCC(=O)Nc1ccccn1)c1cccc(C)c1 (stereo unspecified),4510 (inactive)
19,O=c1[nH]c(CN2CCOCC2)nc2scc(-c3ccccc3)c12,4340 (inactive)
20,O=C(NCC1CCCO1)C(C(=O)c1ccccc1)n1cc(Cl)ccc1=O (stereo unspecified),19700 (active)
21,CC(=O)Nc1cccc(NC(=O)CSc2nccn2Cc2ccc(F)cc2)c1,6150 (inactive)
22,CC(NC(=O)CN(C)S(=O)(=O)c1ccc(F)cc1)C1CC2CCC1C2 (stereo unspecified),3360 (inactive)
23,CCCNC(=O)C1(C)CCCN(Cc2c(C)nn(-c3ccccc3)c2C)C1 (stereo unspecified),3870 (inactive)

row,SMILES,fluorescence intensity
1,COc1cccc(CN2CCC(C(=O)NC(c3ccc4c(c3)OCO4)c3ccccn3)CC2)c1 (stereo unspecified),3800 (inactive)
2,CC1(C)CC(CC(=O)O)C(=O)O1 (stereo unspecified),4100 (inactive)
3,COc1ccc(Cl)cc1NC(=O)CN(C)Cc1ccc(OC)c(OC)c1,4460 (inactive)
4,C[C@@H]1NC(=O)[C@@]2(C)[C@@H](c3ccccc3)[C@H]3COc4ccccc4[C@@H]3N2C1=O,3420 (inactive)
5,COc1ccc(/C=C2\CCCC3C2=NN(C(=O)c2scnc2C)C3c2ccc(OC)cc2)cc1 (stereo unspecified),22800 (active)
6,COc1ccc(NC(=O)CCCN2C(=O)C(c3ccccc3)Oc3cccnc32)cc1 (stereo unspecified),5260 (inactive)
7,CCOc1ccc(NC(=O)c2cccc3c2C(=O)N(CC2CCCO2)C3)cc1 (stereo unspecified),6080 (inactive)
8,COc1cc(/C=N/N2CCN(c3ccccc3)CC2)ccc1OC(C)=O,4030 (inactive)
9,COCCCn1c(SCC(=O)Nc2ccccc2)nnc1-c1ccncc1,3490 (inactive)
10,CN(Cc1ccccc1)C(=O)COc1ccccc1,2850 (inactive)
11,O=C(c1ccc(Cl)c([N+](=O)[O-])c1)N1CCN(c2ccccc2)CC1,4410 (inactive)
12,COc1cc(C2C(C(=O)OCCC#N)=C(C)NC3=C2S(=O)(=O)c2ccccc23)cc(OC)c1OC (stereo unspecified),9630 (inactive)
13,CCc1cc(Br)ccc1NC(=O)C1CCCO1 (stereo unspecified),10900 (inactive)
14,Cc1cc2ncn(CCCCOc3ccccc3)c2cc1C,17400 (active)
15,Cc1cccc(N)c1SC1CCCCC1O (stereo unspecified),2470 (inactive)
16,CCCCOCCCNC(=O)C[C@@H]1C[C@@]2(C(=O)OC)CCCCC=C2N(CCC2=CCCCC2)C1=O,6000 (inactive)
17,Cc1cccc(C)c1NC(=O)CN1C(=O)C(C)Oc2ccccc21 (stereo unspecified),4620 (inactive)
18,CCn1c(CNc2ccc(OC)cc2)nnc1SCC(=O)c1ccc(OC)cc1,3090 (inactive)
19,CCCCNC(=O)CCNC(=O)c1ccc(C(C)(C)C)cc1,20300 (active)
20,OCCN1CCN(c2ncnc3c2ncn3[C@H]2CN(Cc3ccco3)C[C@@H](CO)O2)CC1,2940 (inactive)
21,COC(=O)c1ccc(S(=O)(=O)N(CCO)Cc2ccccc2)n1C,5690 (inactive)
22,CCCNC(=O)C1(C)CCN(Cc2csc(-c3ccc(Cl)cc3)n2)C1 (stereo unspecified),3720 (inactive)
